Compound activity: PubChem BioAssay, National Center for Advancing Translational Sciences (NCATS)
Most compounds without a hit are left out; they make up all but 2.9% or so of the library.
HEK293 viab: GF-AFC viability counterscreen for inhibitors of alpha-synuclein gene (SNCA) expression | HEK-293-SNCA-luc viability, GF-AFC fluorescence, 24 h | Potency, µM (top dose mostly 57.1 µM), for inactives: at the top dose activity change, negative = cytotoxicity, most hits filed as cytotoxic | hit rate 0.12% among 150,000;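 further: potency means the concentration at half of the fitted maximal effect; 0% = DMSO-treated cells and -100% = medium-only wells without cells; nearly all actives have a fitted effect of over 30% in size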
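Cytotoxicity counterscreen: after 24 h compound treatment of genome-edited SNCA-luciferase HEK-293 cells, live-cell protease substrate GF-AFC read by fluorescence after 30 min; activity scaled between DMSO (0%) and medium-only (-100%), curves Hill-fitted.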
IP6K1 inh: Primary qHTS assay for small molecule inhibitors of Inositol hexaphosphate kinase 1 (IP6K1); Inositol hexakisphosphate kinase 1 (Homo sapiens), Q92551; IP6K1 kinase, ADP-Glo luminescence, 2 h; hits give low values; activity change, % (series mostly up to about 58 µM); hit rate 0.81% among 140,000; AID 1645851, 2021; in the data active means activity change below about -25%; further: on the % scale 0 is the no-effect control and ±100 the full control effect
Target sequence (Q92551 whole entry, looked up): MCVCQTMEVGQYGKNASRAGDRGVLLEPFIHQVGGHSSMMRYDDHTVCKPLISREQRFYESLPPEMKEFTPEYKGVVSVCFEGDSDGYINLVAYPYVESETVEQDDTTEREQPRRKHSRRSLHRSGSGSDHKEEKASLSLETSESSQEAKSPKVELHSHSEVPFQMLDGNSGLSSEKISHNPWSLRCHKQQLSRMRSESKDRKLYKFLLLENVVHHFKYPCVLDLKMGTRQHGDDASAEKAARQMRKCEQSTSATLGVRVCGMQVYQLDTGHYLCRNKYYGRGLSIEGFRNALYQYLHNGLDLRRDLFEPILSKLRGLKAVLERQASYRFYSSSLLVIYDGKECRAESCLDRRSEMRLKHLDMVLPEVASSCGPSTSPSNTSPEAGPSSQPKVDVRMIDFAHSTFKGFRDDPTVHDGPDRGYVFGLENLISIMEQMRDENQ
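ADP-Glo luminescence measures ADP made by human IP6K1 during a 2 h RT reaction with ATP/IP6 (mix at 1.3 mM/130 uM); top library doses 57.5 and 19.1 uM final.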
KDM5B inh: Primary screen for KDM5B Histone Demethylases FDH-coupled qHTS; Potency, µM (series often up to 57.7 µM), usual class: inhibitors; KDM5B demethylase, FDH-coupled NADH fluorescence (FDH is formaldehyde dehydrogenase); Lysine-specific demethylase 5B (Homo sapiens), Q9UGL1; hit rate 2.6% among 220,000; AID 1347165, 2019; further: potency means the concentration at half of the fitted maximal effect; 0% is about no effect; nearly all actives have a fitted effect of over 70% in size
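qHTS format, multiple compound concentrations. Buffer 50 mM HEPES pH 7.5/0.01% Tween-20; 200 nM KDM5BΔAP final; 10 min compound preincubation; substrate-mix levels 12.5 µM peptide, 25 µM α-KG, 0.25 mM NAD⁺; 30 min RT; ΔRFU.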
SNCA expr inhib: Primary qHTS assay for inhibitors of alpha-synuclein gene (SNCA) expression; HEK-293 SNCA-luciferase knock-in, luminescence, 24 h; Potency, µM (series often up to 57.2 µM), without a hit: top-dose activity change, negative = inhibition, usual class: inhibitors; hit rate 0.17% among 140,000; AID 1671194, 2021;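 further: potency means the concentration at half of the fitted maximal effect; plate controls were DMSO cells for no effect and cell-free wells for full effect; nearly all actives have a fitted effect of over 45% in size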
Active calls of the source: *; [ ] = remark or other dose. Unless noted, the call rests on the fitted dose curve; in most records, active means well fitted curve in the direction sought with a large enough effect; inconclusive means small, poorly fitted or top-dose-only effect, or another doubt; inactive means no such curve, though single readings can be large; an effect the other way counts as inactive or inconclusive.

Screening CCCOc1ccc(-c2c(C(=O)N/N=C/c3ccccc3)nnn2-c2nonc2N)cc1 returned KDM5B inh inactive.
For Cn1ccc2c(C(=O)NCc3cccnc3)nc(-c3ccc(F)cc3)cc21 the results were HEK293 viab -6%[87.6 µM], IP6K1 inh -2, KDM5B inh inactive and SNCA expr inhib 4%[87.6 µM].
Screening CN(C)C[C@@H]1CN(c2ncccn2)C[C@H]1NC(=O)c1ccc(Cl)cc1 returned HEK293 viab 5%, IP6K1 inh 21, KDM5B inh 28µM* and SNCA expr inhib inconclusive.
COC[C@@H]1CN(c2cnccn2)C[C@H]1C(=O)NCc1ccccc1OC was read as HEK293 viab -2%, IP6K1 inh 19, KDM5B inh 22µM* and SNCA expr inhib -4%.
For OC[C@H]1C[C@@H](NCc2cccc(Cl)c2)[C@H](O)[C@@H]1O the results were HEK293 viab 2%[87.6 µM], IP6K1 inh -13, KDM5B inh inconclusive and SNCA expr inhib 1%[87.6 µM].
CCNC(=O)c1cccnc1OC1CCN(C(=O)c2ccoc2)C1 (centres undefined) was read as HEK293 viab 9%, IP6K1 inh 1, KDM5B inh inactive and SNCA expr inhib 16%.
Screening CCC(C(=O)NCc1nnc2c(-c3nc(C(C)C)no3)cccn12)c1ccccc1 (centres undefined) returned HEK293 viab 3%, IP6K1 inh 12, KDM5B inh 13µM* and SNCA expr inhib -6%.
Screening Cc1cnc(CC2CCN(C(=O)C(C)c3ccccc3)CC2)n1Cc1ccc(F)cc1 (centres undefined) returned HEK293 viab 4%, IP6K1 inh -2, KDM5B inh inactive and SNCA expr inhib -11%.
Cc1ccc(CN2CC(C(=O)N3CCc4c(nc5cc(-c6ccccc6)[nH]n5c4=O)C3)CC2=O)cc1 (centres undefined) was read as HEK293 viab -1%, IP6K1 inh 2, KDM5B inh 22µM* and SNCA expr inhib -14%.
Screening Cc1noc(-c2ccn3c(CNC(=O)c4nccc5ccccc45)nnc3c2)n1 returned HEK293 viab -3%, IP6K1 inh 7, KDM5B inh 32µM* and SNCA expr inhib 30%.
Cc1ccccc1-c1cnc2[nH]cc(CC(=O)Nc3ccn(C)n3)c2c1 was read as HEK293 viab -10%[87.6 µM], IP6K1 inh -21, KDM5B inh 32µM* and SNCA expr inhib -16%[87.6 µM].
CN(Cc1ccccc1)S(=O)(=O)c1cc(Br)cc2c1N(C(=O)C1CC1)CC2 was read as HEK293 viab 1%, IP6K1 inh -24, KDM5B inh inactive and SNCA expr inhib 2%.
Screening CS(=O)(=O)N1CCC2(CC1)CC(CC(=O)N1CCN(c3ccccc3F)CC1)CCO2 (centres undefined) returned HEK293 viab -2%, IP6K1 inh 6 and SNCA expr inhib 34%.
`CCCn1cc(-c2ccncc2)cc1C(=O)NCc1cccc(F)c1` gave HEK293 viab 5%, IP6K1 inh 1, KDM5B inh 25µM* and SNCA expr inhib 4%.
Screening CCOc1ccccc1-c1nc(-c2nnn3c2COC(c2ccc(OC)cc2)C3)no1 (centres undefined) returned HEK293 viab 23%, IP6K1 inh -5, KDM5B inh 28µM* and SNCA expr inhib 10%.
O=C1COc2ccc(-c3ccccc3)nc2CN1Cc1ccc(F)cc1 was read as HEK293 viab -1%[87.6 µM], IP6K1 inh 1, KDM5B inh inactive and SNCA expr inhib -30%[87.6 µM].
Screening Cn1ncc(N2CCCC(CC(=O)NCC3CC3)C2)cc1=O (centres undefined) returned HEK293 viab 7%, IP6K1 inh 23, KDM5B inh inactive and SNCA expr inhib 54%.
For O=C(CCCn1c(=O)c2cccn2c2ccccc21)NCCc1ccc(Cl)cc1 the results were HEK293 viab -19%, IP6K1 inh 10, KDM5B inh inconclusive and SNCA expr inhib -18%.
COCc1ccc2c(c1)c(OC(C)(C)C(=O)NCCCn1ccnc1)nn2CCC(C)C was read as HEK293 viab 4%, IP6K1 inh 5, KDM5B inh 35µM* and SNCA expr inhib 28%.
O=C(CCC1CCN(S(=O)(=O)c2ccccc2)CC1)NCc1ccc(F)cc1 was read as HEK293 viab -5%, IP6K1 inh 8, KDM5B inh inactive and SNCA expr inhib 3%.
For C[C@H]1[C@@H]2[C@@H](O)C([C@H](C)C(=O)NC3CC3)CC[C@@]2(C)CC[C@@H]1NC(=O)C1CCCCC1 (some centres undefined) the results were HEK293 viab 3%[87.6 µM], IP6K1 inh -5, KDM5B inh inactive and SNCA expr inhib -7%[87.6 µM].
Cc1ccc(C(=O)NCc2nnc3cc(-c4nc(C)no4)ccn23)cc1 was read as HEK293 viab -1%, IP6K1 inh 9, KDM5B inh 11µM* and SNCA expr inhib 5%.
For CN(C)Cc1cccc(-c2cc3c(ccn3Cc3cccnc3)c(C3=CCOCC3)n2)c1 the results were HEK293 viab -29%[87.6 µM], IP6K1 inh 21, KDM5B inh 40µM* and SNCA expr inhib 9%[87.6 µM].
`COCc1ccc2c(c1)c(OC(C)(C)C(=O)N1CC(O)C1)nn2Cc1ccccc1` gave HEK293 viab -4%[87.6 µM], IP6K1 inh -9, KDM5B inh inconclusive and SNCA expr inhib -17%[87.6 µM].
O=C1NCCCCCCN(C(=O)c2ccco2)[C@H]2C[C@H](C(=O)N3CCN(c4ccccn4)CC3)C[C@@H]12 was read as HEK293 viab 5%, IP6K1 inh 8, KDM5B inh 25µM* and SNCA expr inhib -15%.
CCn1cc(S(=O)(=O)NCC2Cn3cccc3CN2Cc2ccccc2)cn1 (centres undefined) was read as HEK293 viab 6%, IP6K1 inh -5, KDM5B inh 28µM* and SNCA expr inhib -3%.
For CS(=O)(=O)c1ccc(OC[C@H]2C[C@@H](NC(=O)C3CCOCC3)[C@H](O)[C@@H]2O)cc1 the results were HEK293 viab -4%[87.6 µM], IP6K1 inh 17, KDM5B inh 32µM* and SNCA expr inhib -19%[87.6 µM].
O=C(c1nc(-c2ccc(Cl)cc2)c2ccccn12)N1CCN(c2ncccn2)CC1 was read as HEK293 viab 4%, IP6K1 inh 34, KDM5B inh 25µM* and SNCA expr inhib 0%.
For O=C(C1CCCN1c1nc2ncccc2o1)N1CCCC1 (centres undefined) the results were HEK293 viab -11%[87.6 µM], IP6K1 inh 1, KDM5B inh 40µM* and SNCA expr inhib -13%[87.6 µM].
For COCCNC(=O)N[C@@H]1CN(c2ncccn2)C[C@H]1CN(C)C the results were HEK293 viab 11%, IP6K1 inh 9, KDM5B inh 22µM* and SNCA expr inhib 4%.
For O=C(NCc1nnc2c(-c3nc(C4CC4)no3)cccn12)c1ccc(F)cc1 the results were HEK293 viab -7%, IP6K1 inh 3, KDM5B inh 22µM* and SNCA expr inhib -11%.
Screening COc1cc(OC)c(C=CS(=O)(=O)Cc2ccc(OC)c(NCC(=O)O)c2)c(OC)c1 returned HEK293 viab -8% and SNCA expr inhib -9%.
For CCc1noc(-c2cccn3c(CNC(=O)c4cccc(OC)c4)nnc23)n1 the results were HEK293 viab -1%, IP6K1 inh 0, KDM5B inh 22µM* and SNCA expr inhib inconclusive.
